FMDV antiviral: foot and mouth disease virus antiviral activity; 410,000 tested, 1.2% active; Potency, µM (highest dose often 57.9 µM), without a hit: top-dose activity change, negative = inhibition, usual class: inhibitors; FMDV antiviral cell-based qHTS; calls by dose curve; tested in HEK293T cells; also: read-out not given here; potency is read from the fitted curve at half-maximal effect; nearly all actives have a fitted effect of over 45% in size
HCMV inh: blocks human cytomegalovirus replication; HFF cells, HCMV-luciferase reporter, 72 h; active compounds read low; activity change, negative = inhibition, % at 57.5 µM; 410,000 tested, 4.5% active; AID 1259415; in the data active = activity change below about -60%; inconclusive = no clear call, values can overlap the other calls; inactive = above about -39%
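Screen run at 2 compound doses on HFFs infected with reporter HCMV, MOI 1 PFU/cell. Luciferase activity from cell lysates at 72 h post infection gave inhibition relative to buffer-only and Salinomycin wells.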
HCV inh: blocks hepatitis C virus; Huh7.5.1 HCVcc-Cre infection, luciferase reporter, 44 h; Potency, µM (titrated, usually from 41.8 µM), for the others: top-dose activity change, negative = inhibition, usual class: inhibitors; 340,000 tested, 3.4% active; AID 651820; also: potency is read from the fitted curve at half-maximal effect
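Cells seeded at 1,000/well and cultured 4 h, then compounds added followed by HCVcc-Cre virus (~0.5 moi). After 44 h further culture, luciferase substrate was added, plates held 15 min at room temperature, and luminescence read for 15 sec.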
Vaccinia mCherry: vaccinia inhibition (mCherry reporter) | Vaccinia virus mCherry reporter infection, fluorescence | Potency, µM (doses to about 36.5 µM), for the others: top-dose activity change, negative = inhibition, usual class: inhibitors | 310,000 tested, 0.63% active | AID 720579; calls by dose curve; tested in A549 cells; also: potency is read from the fitted curve at half-maximal effect; nearly all actives have a fitted effect of over 35% in size
Vaccinia Venus: vaccinia inhibition (Venus reporter); Potency, µM (top dose mostly 36.5 µM), for inactives: at the highest dose activity change, negative = inhibition, most hits filed as inhibitors; AID 720580; 330,000 tested, 0.46% active; Vaccinia virus Venus reporter expression, fluorescence; calls by dose curve; tested in A549 cells; also: potency is read from the fitted curve at half-maximal effect; nearly all actives have a fitted effect of over 30% in size
Sm TGR inh: S. mansoni TGR enzyme inhibition. Q962Y6. purified TGR, DTNB reduction, TNB absorbance 405 nm. Potency, µM (top dose mostly 114 µM), inactives show top-dose activity change, negative = inhibition, actives largely listed as inhibitors. 360,000 tested, 3% active. AID 485364; also: potency is read from the fitted curve at half-maximal effect; nearly all actives have a fitted effect of over 60% in size
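First, TGR (20 nM dispensed) and NADPH were mixed with compound. Second, a 15 min room-temperature incubation followed. Third, further NADPH and then DTNB were added to start the reaction. Finally, TNB absorbance was monitored kinetically.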
Starred values were filed as active, the others as inactive; i = inactive; ? = inconclusive; · = no result given; ! = not confirmed by another sample; [ ] = another dose, or the depositor's remark. The list is not random: actives were taken first. Their share in the collection is about 9.3%. Unless noted, calls follow the shape of the dose curve; as a rule, active = well fitted curve in the direction sought with a large enough effect; inconclusive = small, poorly fitted or top-dose-only effect, or another doubt; inactive = no such curve, though single readings can be large; an effect the other way counts as inactive or inconclusive. % is scaled to controls: 0 for no effect and ±100 for the full control effect.

SMILES | FMDV antiviral | HCMV inh | HCV inh | Vaccinia mCherry | Vaccinia Venus | Sm TGR inh
Cc1ccc(-c2nnc(Nc3ccc(O)cc3)c3ccccc23)cc1S(=O)(=O)N1CCCCC1 | -7% | -90* | · | ? | ? | -8%
Cc1nn(-c2ccccc2)c(C)c1/C=N/NC(=O)CSc1nc2ccccc2c(=O)n1-c1ccc(Br)cc1 | -7% | -8 | ? | -1% | -24% | 8%
O=S(=O)(c1ccc(Oc2ccc(Br)cc2F)nc1)N1CCCCC1 | ? | -1 | 25µM* | · | · | -9%
Cc1nnsc1C(=O)NC1CCCc2c1cnn2-c1ccccc1F (stereo not given) | ? | -87* | ? | -3% | -15% | -25%
Cc1occc1C(=O)NNC(=S)NCc1ccc(Cl)cc1 | ? | -69* | 17% | -24% | -6% | 7%
COCC1CCN(Cc2nc(COc3ccccc3)no2)C1 (stereo not given) | 9% | 10 | 8% | i | -5% | -22%
Cc1ccc(-c2nc(NCc3cccnc3)c3ccccc3n2)cc1 | 19% | -20 | ? | -28% | -21% | 0%
Cc1ccc2occ(/C=N/NC(=O)c3ccccc3O)c(=O)c2c1 | 10% | -83* | ? | · | · | 6%
COc1ccc(C(=O)NCC2CCCO2)cc1S(=O)(=O)N1CCCc2ccccc21 (stereo not given) | 26% | -2 | 12% | i | -16% | 3%
COc1ccc(CN2CCN(Cc3ccc(Br)cc3)CC2)c(OC)c1OC | ? | -68* | 13µM* | · | · | 5%
Cc1ccc(-c2ccc(CCC(=O)O)n2NC(=O)c2ccc([N+](=O)[O-])cc2)cc1 | 6% | -37 | 14% | -6% | -12% | ?
S=c1nc[nH]c2c1sc1nc(-c3ccccc3)c3c(c12)CCCC3 | -29% | ? | -3% | 14µM* | ? | 5%
O=C(CSc1nc2c([nH]c3ccccc32)c(=O)n1-c1cccc(Cl)c1)N1CCOCC1 | -34% | -93*! | ? | 31% | 8% | -10%
O=C(OCC(=O)N(Cc1ccccc1)Cc1ccccc1)c1ccccc1NCCO | 22% | -7 | -18% | -4% | -16% | 1%
O=C(Nc1c(-c2ccc3c(c2)OCO3)[nH][nH]c1=O)c1ccccc1 | -16% | ? | · | 6% | 0% | ·
O=C(N/N=C/c1cn(-c2ccccc2)nc1-c1ccccc1)c1ccco1 | -18% | -21 | ? | · | · | -13%
Cc1cc(C(N)=O)c2ccccc2n1 | · | -16 | 6% | -9% | 0% | -16%
CCNC(=O)c1cc2c(c(-c3cccc(-c4cccc(C(=O)N(C)C)c4)c3)n1)[C@H](CCO)N(S(=O)C(C)(C)C)C2 (stereo not given in full) | -23% | 55 | · | 15% | 4% | ·
COc1ccc2[nH]c3c(NCCCOC(C)C)ncnc3c2c1 | 2% | 86 | 11µM* | -28% | -17% | -2%
O=S(=O)(c1ccc(SCCOc2ccc(Br)cc2)nc1)N1CCCC1 | -19% | ? | 5.6µM* | i | -20% | -31%
O=C(/C=C/c1ccco1)c1cccnc1 | -15% | -20 | -5% | i | -8% | 13µM*
CSc1nnc(-c2ccccc2Cl)n1N | -20% | 52 | 9% | · | 9% | -5%
CCOc1ccc(N)c(SSc2cc(OCC)ccc2N)c1 | 11% | -98* | -27% | -8% | -16% | -2%
CC1CCc2cc(F)ccc2N1C(=O)CCl (stereo not given) | 14µM* | · | ? | -21% | -2% | 5.6µM*
Cc1cc(N2CCN(C)CC2)nc2ccc(NC(=O)Nc3ccc(F)cc3)cc12 | 18% | -6 | · | -21% | -25% | 6%
SMILES | FMDV antiviral | HCMV inh | HCV inh | Vaccinia mCherry | Vaccinia Venus | Sm TGR inh
COc1ccc(-c2cc(C(=O)Nc3cc(C)ccc3O)no2)cc1OC | -11% | -1 | · | -7% | -2% | 9%
COc1ccccc1C(=O)Nc1nnc(-c2ccco2)s1 | · | 44 | -9% | -13% | -4% | -1%
CC1CCN(C(=O)/C(=C\c2ccco2)NC(=O)c2ccccc2)CC1 | 9% | -7 | 7% | i | 12% | -35%
CCCCC(CC)CO (stereo not given) | -19% | -5 | -3% | -5% | -4% | ·
C/C(=N\N1CCCCC1c1cccnc1)c1c(O)n(C2CCCCC2)c(=S)[nH]c1=O (stereo not given) | -29% | -103* | ? | ? | -16% | -11%
O=C(CCN1CCCC1=O)NC1CCCc2c1cnn2-c1ccccc1F (stereo not given) | -19% | ? | 14% | · | · | 1%
CC(=O)N1CCN(Cc2nc3cc(NC(=O)COc4cccc(C)c4)ccc3n2C)CC1 | ? | -63* | -18% | ? | -9% | -5%
Cc1c(OCC(=O)N2CCC(C(N)=O)CC2)ccc2c3c(c(=O)oc12)CCC3 | -3% | 21 | 9% | 13% | -2% | 4%
Cc1ccc(O)c(C(=O)c2cnc3c(c2)COc2ccccc2-3)c1 | -28% | -66* | 10µM* | -12% | -11% | 0%
Cc1cc(C)n(CC(=O)NNC(=O)CCCOc2ccc(Cl)c(C)c2)n1 | -24% | 5 | 4% | -2% | -17% | -20%
Cc1cc(C)c(-n2c(C)cc(/C=C3/NC(=O)NC3=O)c2C)c(C)c1 | ? | ? | -12% | -11% | ? | -14%
CC(=O)c1c(C)[nH]c(C(=O)NCc2ccc(Cl)cc2)c1C | 6% | 5 | · | -12% | -24% | ·
COc1ccc2cc3c(N)nn(C(=O)Cc4c[nH]c5ccccc45)c3nc2c1 | -20% | -9 | ? | · | · | -7%
CCOC(=O)c1csc(-c2ccc3c(c2)CCO3)n1 | -7% | -10 | -2% | i | -18% | -16%
CCOc1ccc(C2CC(c3c(O)c4ccccc4oc3=O)=NN2c2ccccc2)cc1OC (stereo not given) | -7% | -78* | 16% | ? | -18% | -28%
O=C(CCCN1C(=O)/C(=C/c2ccccc2)SC1=S)Nc1cccc(O)c1 | 14% | -97* | ? | ? | ? | -16%
COC(=O)C(C)Oc1ccc2c(c1)O/C(=C\c1ccco1)C2=O (stereo not given) | 22% | 31 | 10% | i | -3% | 20µM*
CCc1ccc(OCC2NCCc3cc(OC)c(OC)cc32)cc1 (stereo not given) | -22% | -90* | -2% | · | · | -22%
CC(C)OCCCN1C(=O)c2[nH]nc(-c3ccccc3O)c2C1c1ccc(OCc2ccccc2)cc1 (stereo not given) | -5% | -98* | · | ? | ? | -6%
CCOC(=O)c1c(C)n(C(=O)c2ccco2)c(=O)n1C(=O)c1ccco1 | 23% | 25 | 15% | · | · | 35µM*
CCOC(=O)c1ccc(CN(Cc2ccc(Br)cc2)S(=O)(=O)c2cccc(C(F)(F)F)c2)cc1 | ? | -12 | · | -7% | -10% | 11%
